For part of these data: Results with a measured potency or affinity are listed apart. The source made the active and inactive calls.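 The calls were made as follows, unless noted: active = fitted half-maximal concentration within 10 nM to 100 µM, steepness 0.5 to 2, significant signal drop, low assay interference; inactive = the rest.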
Legend:
[1] = biological target: Cell division control protein 42 homolog (Homo sapiens) (UniProt P60953); test: inhibition of fluorescent GTP binding to constitutively active Cdc42 – biochemical, multiplex bead flow cytometry, Bodipy-FL-GTP, dose response (AID 1333;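 active = fitted half-maximal concentration within the tested dose range, moderate curve steepness, a statistically real signal drop, and little compound fluorescence or tag-binding interference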); settings: bead-based flow cytometry; series mostly up to 100 µM
[2] = biological target: Cell division control protein 42 homolog (Homo sapiens) (UniProt P60953); test: inhibition of fluorescent GTP binding to wildtype Cdc42 – biochemical, multiplex bead flow cytometry, Bodipy-FL-GTP, dose response (AID 1334;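 active = fitted half-maximal concentration within the tested range, moderate curve steepness, significant signal drop, and little compound fluorescence or bead-linkage interference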); settings: bead-based flow cytometry, Bodipy-FL-GTP binding to GST-Cdc42; at 100 µM (top of the series) unless noted
[3] = biological target: GTPase HRas (Homo sapiens) (UniProt P01112); test: Ras wt fluorescent GTP loading blockade – biochemical, wildtype, multiplex bead flow cytometry, dose response (AID 1335); settings: bead-based flow cytometry, Bodipy-GTP binding to GST-Ras; at 100 µM (top of the series) unless noted
[4] = tested on: Ras-related protein Rab-7a (dog), GTP binding; test: blockers of fluorescent GTP binding to Rab7 – biochemical, wildtype, multiplex bead flow cytometry, dose response (AID 1336; call rule not given here); settings: bead-based flow cytometry; series mostly up to 100 µM
[5] = biological target: Ras-related C3 botulinum toxin substrate 1 (Homo sapiens) (UniProt P63000); test: inhibition of wildtype Rac1 nucleotide loading – biochemical, multiplex bead flow cytometry, dose response (AID 1340;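 active = dose curve with midpoint inside tested range, moderate steepness, plateau gap beyond fit error, low compound glow and bead-link interference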); settings: GST-Rac1 beads, Bodipy-FL-GTP binding; at 100 µM (top of the series) unless noted
[6] = biological target: GTPase HRas (Homo sapiens) (UniProt P01112); test: blockade of GTP loading onto mutant Ras – biochemical, activated mutant, multiplex bead flow cytometry, dose response (AID 1341;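 active = dose-response curve with midpoint inside the tested range, moderate steepness, significant amplitude and little compound fluorescence or bead-attachment interference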;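 also: GST-tagged constitutively activated Ras mutant immobilized on beads and multiplexed with other GTPases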); settings: bead-based flow cytometry, Bodipy-FL-GTP binding; series mostly up to 100 µM

Chain of Cell division control protein 42 homolog (Homo sapiens) (P60953 whole entry, looked up): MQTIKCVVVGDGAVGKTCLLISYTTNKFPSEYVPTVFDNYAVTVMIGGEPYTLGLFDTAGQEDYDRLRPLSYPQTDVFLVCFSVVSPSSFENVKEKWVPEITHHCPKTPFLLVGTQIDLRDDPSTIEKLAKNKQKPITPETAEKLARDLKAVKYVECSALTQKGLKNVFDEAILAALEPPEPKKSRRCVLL
Chain of GTPase HRas (Homo sapiens) (P01112 whole entry, looked up): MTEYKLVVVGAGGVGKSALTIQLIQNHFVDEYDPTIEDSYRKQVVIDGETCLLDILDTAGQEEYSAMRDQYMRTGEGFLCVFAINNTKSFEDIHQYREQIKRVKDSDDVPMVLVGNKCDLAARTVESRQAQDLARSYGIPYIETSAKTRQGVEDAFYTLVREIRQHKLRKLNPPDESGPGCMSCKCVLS

| SMILES | outcome [1] | fluorescence, percent of control (lower = inhibition) [2] [%] | GTP binding, percent of control [3] | outcome [4] | GTP binding signal, raw median fluorescence (lower = inhibition) (MCF (arbitrary fluorescence units)) [5] | outcome [6] |
| --- | --- | --- | --- | --- | --- | --- |
| C/C(=N\Nc1cc(C)nc(-c2ccccc2)n1)c1cccc([N+](=O)[O-])c1 | inactive | 33.6 | 77.8% | inactive | 193 | inactive |
| COc1cccc(/C=C/C(=O)Nc2ccccc2N2CCOCC2)c1 | inactive | 33.2 | 83.5% | inactive | 243 | inactive |
| COc1c(C)cc(Br)cc1C(=O)O | inactive | 46.9 | 97% | inactive | 59.3 | inactive |
| O=C(COc1ccccc1-c1ccccc1)N/N=C/c1ccncc1 | inactive | 33.3 | 77.4% | inactive | 247 | inactive |
| C=CCc1ccccc1OCc1cccc(C(=O)O)c1 | inactive | 78.7 | 99.3% | inactive | 56.1 | inactive |
| Cc1ccc(C)c(CSc2ncccc2C(=O)O)c1 | inactive | 64.5 | 73.7% | inactive | 222 | inactive |
| COc1cccc(Nc2c(F)c(F)c(F)c(F)c2C(=O)O)c1 | inactive | 53.4 | 60.7% | inactive | 0 | inactive |
| CCOc1nnc(C)c2c(C)n(-c3ccc(Cl)cc3)nc12 | inactive | 52.2 | 66.3% | inactive | 197 | inactive |
| C=CCc1cc(/C=C/c2nc(O)c([N+](=O)[O-])c(=O)[nH]2)cc(OC)c1O | inactive | 31.5 | 77.1% | inactive | 177 | inactive |
| CCN(CC)c1ccc(/C=C/C(=O)c2ccc(Br)cc2)cc1 | inactive | 312 | 319% | inactive | 0 | inactive |
| CC(=O)c1cc2c(cc1NC(=O)c1cccc(S(=O)(=O)N3CCN(C)CC3)c1)OCO2 | inactive | 40.9 | 86.3% | inactive | 196 | inactive |
| Cn1c(O)c(C2=c3ccccc3=NC2=O)[nH]c1=S | inactive | 37.9 | 83.1% | inactive | 214 | inactive |
| N#Cc1c2c(c(-c3ccccc3Cl)[nH]c1=S)CCCC2 | inactive | 28.8 | 78.4% | inactive | 248 | inactive |
| COc1ccc(CC(=O)Nc2ccc(C(=O)Nc3nccs3)cc2)cc1OC | inactive | 36.7 | 75.2% | inactive | 163 | inactive |
| Cn1nnnc1SCc1ccc(C(=O)Nc2nccs2)cc1 | inactive | 36.8 | 47.9% | inactive | 126 | inactive |
| COc1ccc(CC(C)N2CCN(Cc3ccccc3)CC2)c(OC)c1 (stereo unspecified) | inactive | 38.1 | 85.3% | inactive | 272 | inactive |
| Cc1noc(/C=C/c2ccc(-c3ccccc3Cl)o2)c1[N+](=O)[O-] | inactive | 125 | 171% | inactive | 199 | inactive |
| Cc1ccc(CSCc2ccc(C(=O)O)o2)cc1 | inactive | 50.3 | 74.2% | inactive | 28.2 | inactive |
| Cn1c(=O)c2cc(S(=O)(=O)NCCC(=O)NCc3ccccc3Cl)ccc2n(C)c1=O | inactive | 64 | 109% | inactive | 122 | inactive |
| CCOC(=O)N1CCN(Cc2cn[nH]c2-c2cc3ccccc3o2)CC1 | inactive | 34.4 | 82.1% | inactive | 246 | inactive |
| COCCNC(=S)Nc1cc(OC)c(OC)cc1C#N | inactive | 40.8 | 74.7% | inactive | 144 | inactive |
| O=C(COC(=O)c1ccc2c(c1[N+](=O)[O-])C(=O)c1ccccc1C2=O)NC1CC1 | inactive | 29.3 | 72.9% | inactive | 178 | inactive |

| SMILES | outcome [1] | fluorescence, percent of control (lower = inhibition) [2] [%] | GTP binding, percent of control [3] | outcome [4] | GTP binding signal, raw median fluorescence (lower = inhibition) (MCF (arbitrary fluorescence units)) [5] | outcome [6] |
| --- | --- | --- | --- | --- | --- | --- |
| CCOC(=O)C1=NN(c2ccc(C)cc2)CC1C(=O)OC (stereo unspecified) | inactive | 41.5 | 86.3% | inactive | 244 | inactive |
| Oc1c(C=Nc2ccccc2)sc(=S)n1Cc1ccccc1 | inactive | 34.6 | 75.7% | inactive | 232 | inactive |
| CCOC(=O)Cc1csc(NC(=O)CSc2nc(-c3ccccc3)c(C#N)c(=O)[nH]2)n1 | inactive | 29.4 | 76.1% | inactive | 218 | inactive |
| O=C(O)c1ccc(NS(=O)(=O)c2ccc3c(c2)C(=O)c2ccccc2C3=O)cc1 | inactive | 28.6 | 69% | inactive | 118 | inactive |
| COc1cc(NC(=O)c2cccs2)c(OC)cc1NC(=O)CCC(=O)Nc1ccc2ncccc2c1 | inactive | 30.9 | 69.1% | inactive | 196 | inactive |
| CC(=O)Nc1ccc(N=Cc2c(O)c(C(=O)Nc3ccccc3)cc3ccccc23)cc1 | inactive | 85.4 | 123% | inactive | 341 | inactive |
| Cc1ccc(Nc2cc(C(=O)O)c3ccccc3n2)cc1C | inactive | 60.9 | 84.7% | inactive | 31.9 | inactive |
| COc1cc(/C=C2/C(C)=C(C#N)c3nc(N)c(C#N)c(C)c32)ccc1OCC(=O)O | inactive | 25.9 | 62% | inactive | 161 | inactive |
| O=S(=O)(Nc1cccc(-c2cn3cccnc3n2)c1)c1ccc(F)cc1 | inactive | 36.5 | 46% | inactive | 0 | inactive |
| COc1cc(/C=N/NC(=O)CN(Cc2ccccc2)S(=O)(=O)c2ccc3c(c2)OCCO3)ccc1O | inactive | 40.1 | 52.5% | inactive | 126 | inactive |
| Cc1cc(C)n(C(=O)CNC(=O)c2ccc3c(c2)OCCO3)n1 | inactive | 53.2 | 61.7% | inactive | 200 | inactive |
| O=C(O)C1C2C=CC(C2)C1C(=O)N1CCOCC1 (stereo unspecified) | inactive | 53.2 | 66.4% | inactive | 216 | inactive |
| COc1ccc(-c2csc(C3=C(O)CN(C(C)C)C3=N)n2)cc1OC | inactive | 31.9 | 73.2% | inactive | 181 | inactive |
| O=C(O)c1ccccc1NCc1c(Cl)cccc1Cl | inactive | 59.4 | 87.4% | inactive | 30.2 | inactive |
| O=c1[nH]c2sc3c(c2c2nncn12)CCCC3 | inactive | 23.4 | 59.2% | inactive | 103 | inactive |
| O=C(Cn1nc2ccccc2n1)N/N=C/c1cc([N+](=O)[O-])ccc1O | inactive | 23.8 | 54.9% | inactive | 109 | inactive |
| C(=N\Nc1nn2cnnc2c2ccccc12)/c1ccco1 | inactive | 31.6 | 64.2% | inactive | 142 | inactive |
| O=C1NC(=S)N/C1=C/c1cc([N+](=O)[O-])ccc1O | inactive | 60.7 | 157% [at 33.3 µM] | inactive | 185 [at 33.3 µM] | inactive |
| COc1cc(/C=N/Nc2nc(C)nc3c2cnn3-c2ccccc2)ccc1O | inactive | 87.1 | 128% | inactive | 241 | inactive |
| CC(SC(=S)N(C)Cc1cccs1)C(=O)O (stereo unspecified) | inactive | 83.3 | 79.5% | inactive | 312 | inactive |
| Cc1c(C(=O)N/N=C/c2ccc(-c3ccccc3[N+](=O)[O-])o2)sc(N)c1C#N | inactive | 37.4 | 49.1% | inactive | 157 | inactive |
| O=C(CN1CCN(c2ccc(O)cc2)CC1)Nc1cc(S(=O)(=O)N2CCCCC2)ccc1Cl | inactive | 35.8 | 87.7% | inactive | 281 | inactive |

| SMILES | outcome [1] | fluorescence, percent of control (lower = inhibition) [2] [%] | GTP binding, percent of control [3] | outcome [4] | GTP binding signal, raw median fluorescence (lower = inhibition) (MCF (arbitrary fluorescence units)) [5] | outcome [6] |
| --- | --- | --- | --- | --- | --- | --- |
| Cc1ccccc1-n1c(SCc2c(C)noc2C)nnc1-c1cccnc1 | inactive | 104 | 179% | inactive | 195 | inactive |
| COc1ccc(CNCc2sc(C(=O)O)cc2C)cc1OC | inactive | 59.2 | 78.1% | inactive | 32.2 | inactive |
| CC(=O)Oc1cccc(C#CC(=O)c2ccc([N+](=O)[O-])cc2)c1 | inactive | 35.4 | 173% | inactive | 95.5 | inactive |
| Cc1cc2ccccn2c1C(=O)c1cccc([N+](=O)[O-])c1 | inactive | 34 | 81.2% | inactive | 250 | inactive |
| O=C(O)c1cccc(NCc2ccccc2)c1 | inactive | 65.9 | 86.9% | inactive | 38.8 | inactive |
| CCOc1ccc(-n2c(-c3ccco3)n[nH]c2=S)cc1 | inactive | 56.1 | 112% | inactive | 107 | inactive |
| O=C(N/N=C(\c1ccccc1)c1ccccn1)c1cccc([N+](=O)[O-])c1 | inactive | 31.4 | 68.7% | inactive | 143 | inactive |
| O=C(Nc1cccc(-c2nnc(-c3ccco3)o2)c1)c1ccccc1 | inactive | 33.7 | 76.1% | inactive | 190 | inactive |
| Cc1ccc(/C(N)=N/OC(=O)CCC2CCCCC2)cc1 | inactive | 80.5 | 154% | inactive | 180 | inactive |
| O=C(O)c1cccc(NCc2ccc3c(c2)OCO3)c1 | inactive | 64.9 | 88.8% | inactive | 41.9 | inactive |
| CCOC(=O)c1cc(C(=O)OCC)c2ccccn2c1=O | inactive | 42.1 | 87.2% | inactive | 246 | inactive |
| O=C(O)CSc1nc2ccccc2n1CCOc1ccccc1F | inactive | 58.4 | 90.3% | inactive | 37.2 | inactive |
| COc1ccc(OC)c(CCNCc2ccc(C(=O)O)s2)c1 | inactive | 58.4 | 82.2% | inactive | 35.9 | inactive |
| Cc1nc2sccn2c1-c1nc(-c2cc3ccccc3o2)cs1 | inactive | 50.9 | 57.4% | inactive | 155 | inactive |
| Cc1no[n+]([O-])c1COc1cccc(/C=C2\N=C(c3ccccc3)OC2=O)c1 | inactive | 46.6 | 60.8% | inactive | 184 | inactive |
| Cc1ccn2c(NCc3ccc4c(c3)OCO4)c(-c3ccc(O)cc3)nc2c1 | inactive | 60.4 | 75% | inactive | 0 | inactive |
| Cc1cc(C(=O)NNC(=S)NC(C)c2ccccc2)c2ccccc2n1 (stereo unspecified) | inactive | 95.6 | 177% | inactive | 197 | inactive |
| Cc1cc(=O)[nH]c2c(N=Nc3ccc(O)cc3)c(N)nn12 | inactive | 31.3 | 69.7% | inactive | 161 | inactive |
| COc1ccccc1OCCn1cc(C(=O)O)c2cccc(Cl)c21 | inactive | 53.4 | 199% | inactive | 56.2 | inactive |
| COc1ccc(CNc2nc3c(c(=O)n(Cc4ccc(Br)cc4)c(=O)n3C)n2C)cc1 | inactive | 32 | 83.8% | inactive | 222 | inactive |
| OC(CNCCC1C=Nc2ccccc21)Cn1c2ccc(Cl)cc2c2cc(Cl)ccc21 (stereo unspecified) | inactive | 60.4 | 67.9% | inactive | 386 | inactive |
| C/C(=N\NC(=O)c1c[nH]c2ccccc12)c1ccc(C)o1 | inactive | 29.9 | 68.2% | inactive | 150 | inactive |
